Compound activity (PubChem BioAssay)
HT1080 IDH1KD tx: toxicity to HT-1080 IDH1 knockdown cells (counter line); HT-1080 IDH1 knockdown viability, ATP luminescence, 48 h; Potency, µM (doses to about 46.1 µM), for the others: top-dose activity, negative = toxicity, usual class: cytotoxic; actives 2% (n = 360,000); AID 686971;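 further: 0% = DMSO wells and -100% = cell-free medium wells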
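CellTiter-Glo luminescence after 48 h compound exposure at 37 degrees C of IDH1-knockdown HT-1080 cells in 5% FBS RPMI. %Activity scaled between DMSO wells and cell-free media wells, with curves fitted and assigned curve classes.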
HT1080-NT tox: kills 2HG-producing HT-1080-NT fibrosarcoma cells | HT-1080-NT fibrosarcoma viability, CellTiter-Glo ATP luminescence, 48 h | Potency, µM (top dose mostly 46.1 µM), inactives show at the top dose activity, negative = less viability, hits mostly cytotoxic | actives 1.6% (n = 360,000) | AID 686970;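 further: NT is the 2HG producing partner of a matched IDH1 knockdown line; 0% = DMSO-treated cells and -100% = media-only wells without cells; nearly all actives have a fitted effect of over 55% in size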
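Viability of the 2HG-overproducing fibrosarcoma line after 48 hours of compound exposure at 37 degrees C was determined by luminescence with CellTiter-Glo, and concentration-effect curves were then fitted and categorized.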
TDP1 cell noCPT: qHTS for Inhibitors of human tyrosyl-DNA phosphodiesterase 1 (TDP1): qHTS in cells in absence of CPT | DT40 Tdp1-/- hTDP1 cells, no CPT, ATP luminescence, 48 h | Potency, µM (highest dose often 46.2 µM), for inactives: top-dose activity change, negative = growth inhibition, usual class: inhibitors | actives 15% (n = 420,000); further: nearly all actives have a fitted effect of over 55% in size
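Chicken DT40 Tdp1-/- cells stably complemented with human TDP1 were seeded at 400 cells/well with DMSO in place of 20 nM camptothecin. After compound pinning, cells grew at least 48 hr at 37 °C; viability read by CellTiter-Glo luminescence.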
KB-V1 cytotox: kills drug-selected multidrug resistant KB-V1 cells. KB-V1 MDR cells viability, CellTiter-Glo, 72 h. Potency, µM (series often up to 46.1 µM), hits mostly cytotoxic. actives 3.4% (n = 400,000). AID 1347076; further: nearly all actives have a fitted effect of over 60% in size
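Luminescent ATP read-out (CellTiter-Glo, 10 min) measures survival of drug-selected KB-V1 MDR cells after 72 h, 37 degrees C compound exposure. Medium: phenol-red-free DMEM, 10% FBS. Values from fitted concentration-response curves.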
DT40 TDP1 CPT: DT40-hTDP1 cell growth loss with CPT | chicken DT40 Tdp1-/-;hTDP1 cells + 20 nM CPT, ATP luminescence, 48 h | Potency, µM (titrated, usually from 46.2 µM), for the others: at the highest dose activity change, negative = growth inhibition, usual class: inhibitors | actives 12% (n = 420,000); further: nearly all actives have a fitted effect of over 55% in size
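Cell growth measured by CellTiter-Glo luminescence after a minimum 48 h, 37 C compound exposure with 20 nM CPT in Tdp1-knockout DT40 cells stably expressing hTDP1, seeded 400/well; qHTS titration format.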
KB-3-1 tox: KB-3-1 parental cell cytotoxicity; KB-3-1 viability, CellTiter-Glo ATP luminescence, 72 h; actives 1.4% (n = 400,000); Potency, µM (doses to about 46.1 µM), most hits filed as cytotoxic; further: nearly all actives have a fitted effect of over 60% in size
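Cells are dispensed, compounds pinned in, plates held at 37 °C for 72 h, then CellTiter-Glo is added and luminescence read after 10 minutes. Cell line: parental KB-3-1 in phenol-red-free DMEM, 10% FBS.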
Active calls of the source: *; i = inactive; ? = inconclusive; / = no result given; [ ] = another dose, or the depositor's remark. Only some compounds are listed: those with a hit (about 19% of all), similar ones and a draw of the others. The call rests on the fitted dose curve; in most records, active means well fitted curve in the direction sought with a large enough effect; inconclusive means small, poorly fitted or top-dose-only effect, or another doubt; inactive means no such curve, though single readings can be large; an effect the other way counts as inactive or inconclusive. Unless noted, on the % scale 0 is the no-effect control and ±100 the full control effect; potency means the concentration at half of the fitted maximal effect.

SMILES	HT1080 IDH1KD tx	HT1080-NT tox	TDP1 cell noCPT	KB-V1 cytotox	DT40 TDP1 CPT	KB-3-1 tox
Cc1ccc(NC(=O)c2cc3ccccc3oc2=O)cc1S(=O)(=O)N(C)C	5%	2%	-1%	i	-1%	i
CCc1ccc(NC(=O)CCCc2nnc3n(C(C)CC)c(=O)c4sccc4n23)cc1 (configuration not stated)	/	/	-80%	/	-80%	/
Cc1ccc(S(=O)(=O)N2C[C@H]3N(C(=O)OC(C)C)N(C(=O)OC(C)C)C[C@H](OC(=O)NCc4ccco4)[C@@]3(O)C2)cc1	0%	1%	23µM*	i	?	i
CCCCCCn1c(=O)n2n(c1=O)[C@@H]1CN(S(=O)(=O)c3ccc(C)cc3)C[C@]1(O)[C@@H](OC(=O)NCc1ccco1)C2	1%	0%	23µM*	i	?	i
Cc1ccc(NC(=O)C2=C(O)c3sccc3N(C)S2(=O)=O)cc1	0%	2%	21µM*	i	?	i
Cc1cc(C)nc(N2CCC(C(=O)Nc3cccc(C(F)(F)F)c3)CC2)n1	-18%	-3%	23µM*	i	?	i
O=C1c2cccc3cc([N+](=O)[O-])cc(c23)C(=O)N1CC1CCCO1 (configuration not stated)	-23%	-10%	6.5µM*	i	7.3µM*	?
COCCNC(=O)[C@@]1(C)C=C[C@@H](Cc2ccccc2)N1C(=O)c1ccccc1	-10%	0%	?	i	?	i
CCCOc1ccc(CC2C(=O)Nc3ccc(Br)cc32)cc1 (configuration not stated)	/	/	18µM*	i	?	i
Cc1ccc(N(C)C(=O)c2cnc(N3CCOCC3)c3ccccc23)cc1C	/	/	?	i	23µM*	i
CCN(CC)S(=O)(=O)c1cccc(C(=O)NNC(=O)C2=NN(c3ccccc3)C(=O)CC2)c1	5%	-7%	4%	i	-2%	i
O=C(Nc1cccc(NC(=O)c2ccccc2[N+](=O)[O-])n1)c1ccccc1[N+](=O)[O-]	10%	7%	9.2µM*	i	6.5µM*	i
COc1cccc(CN2CCN(Cc3cc(OC)c(OC)cc3[N+](=O)[O-])CC2)c1	2%	7%	16µM*	21µM*	?	i
OCc1cc([C@@H](O)CNCCCCCCOCCCCc2ccccc2)ccc1O	/	/	11µM*	i	9.4µM*	i
C/C(=N\NC(=O)c1nnn(-c2nonc2N)c1CN(C)c1ccccc1)c1cccc(O)c1	-9%	-14%	-27%	i	?	i
CCc1nnc2c(Nc3cccc(F)c3)nc3ccc(C(=O)c4ccccc4)cc3n12	/	/	2.9µM*	9.2µM*	6.5µM*	?
CC(C)CCNC(=O)c1cccc(S(=O)(=O)N2CCc3ccccc32)c1	-26%	-4%	?	i	15µM*	i
COc1ccc(OC)c(N(CC(=O)NC2CCCCCC2)S(=O)(=O)c2ccc(C)cc2)c1	3%	-1%	23µM*	?	23µM*	i
COCCn1c(=O)cnc2cnc(Oc3ccc(OC)cc3)nc21	/	/	-17%	/	-25%	/
COc1ccc(CN2C(=O)c3cccnc3C2=O)cc1S(=O)(=O)NC1CCCCC1C (configuration not stated)	6%	3%	10%	i	11%	i
O=C(C1CC1)N1CCC(c2nc(-c3ccc(S(=O)(=O)NCC4CCCO4)cc3)no2)CC1 (configuration not stated)	-26%	?	14µM*	?	13µM*	?
CCCCCCSc1ccc(-c2nc3ccc(Cl)cn3c2NC2CCCCC2)cc1	11%	19%	?	i	26µM*	i
COc1ccc(/C=N/NC(=O)c2ccc(Cl)cc2Cl)cc1COC(C)=O	-9%	-26%	?	?	?	?
